{"source": "paper PMC12214610", "key": {"[1]": {"biological_target": "Small ribosomal subunit protein uS3 (UniProt P0A7V3)"}, "[2]": {"biological_target": "Small ribosomal subunit protein uS8 (UniProt P0A7W7)"}, "[3]": {"biological_target": "Small ribosomal subunit protein uS5 (UniProt P0A7W1)"}, "[4]": {"biological_target": "Large ribosomal subunit protein eL36 (UniProt Q9Y3U8)"}}, "data": [{"substance": "Small ribosomal subunit protein uS10, P0A7R5", "values": [{"measurement": "listed as a hit", "setting": "[1]", "result": "yes"}]}, {"substance": "Small ribosomal subunit protein uS2, P0A7V0", "values": [{"measurement": "listed as a hit", "setting": "[1]", "result": "yes"}, {"measurement": "listed as a hit", "setting": "[2]", "result": "yes"}]}, {"substance": "Small ribosomal subunit protein uS4, P0A7V8", "values": [{"measurement": "listed as a hit", "setting": "[3]", "result": "yes"}]}, {"substance": "Small ribosomal subunit protein uS5, P0A7W1", "values": [{"measurement": "listed as a hit", "setting": "[2]", "result": "yes"}]}, {"substance": "Large ribosomal subunit protein eL15, P61313", "values": [{"measurement": "listed as a hit", "setting": "[4]", "result": "yes"}]}]}
